Experimental data published in ChEMBL document CHEMBL3988442, “University of Dundee, Small-Polar-MMV Screening Library” (2021).
For some assays here: Results with a measured potency or affinity are listed apart.

Legend:
Set-up in all cases: scale not given: direction of the effect not stated beside the values
[1] = target: Protein translocase subunit SecA (Escherichia coli (strain K12)) (UniProt P10408); test: Assay to Identify E. coli SecA ATPase Inhibitors; assay type: functional; conditions: 30 µM
Protein translocase subunit SecA (Escherichia coli (strain K12)), sequence (P10408 whole entry): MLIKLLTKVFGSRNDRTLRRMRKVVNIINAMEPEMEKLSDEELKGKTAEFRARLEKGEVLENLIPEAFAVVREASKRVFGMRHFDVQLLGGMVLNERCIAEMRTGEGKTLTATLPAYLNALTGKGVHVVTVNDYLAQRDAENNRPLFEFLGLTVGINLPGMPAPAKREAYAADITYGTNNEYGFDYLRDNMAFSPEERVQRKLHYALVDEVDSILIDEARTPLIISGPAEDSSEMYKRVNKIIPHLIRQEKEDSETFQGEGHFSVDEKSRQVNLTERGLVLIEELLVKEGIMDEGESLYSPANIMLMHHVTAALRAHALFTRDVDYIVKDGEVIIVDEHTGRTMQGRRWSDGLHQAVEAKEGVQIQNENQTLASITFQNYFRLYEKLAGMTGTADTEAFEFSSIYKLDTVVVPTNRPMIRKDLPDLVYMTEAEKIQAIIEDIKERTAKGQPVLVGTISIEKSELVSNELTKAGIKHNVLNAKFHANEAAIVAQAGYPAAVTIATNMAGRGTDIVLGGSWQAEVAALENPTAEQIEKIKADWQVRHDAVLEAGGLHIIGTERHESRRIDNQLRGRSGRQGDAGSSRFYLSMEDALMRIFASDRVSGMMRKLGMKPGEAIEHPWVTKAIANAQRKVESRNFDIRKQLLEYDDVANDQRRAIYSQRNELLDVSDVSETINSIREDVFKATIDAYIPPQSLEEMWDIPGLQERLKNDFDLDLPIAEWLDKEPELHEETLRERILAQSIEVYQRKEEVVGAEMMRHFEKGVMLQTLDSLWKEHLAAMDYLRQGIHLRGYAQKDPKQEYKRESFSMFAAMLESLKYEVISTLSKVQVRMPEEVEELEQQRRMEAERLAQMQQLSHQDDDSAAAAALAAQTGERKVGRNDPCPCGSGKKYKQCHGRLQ

[2] = target: T1, Ubiquitin-activating enzyme e1, putative (Leishmania donovani (strain BPK282A1)) (UniProt E9BSI1); test: Leishmania donovani Ubiquitin Activating Enzyme (LdE1); assay type: functional; conditions: 30 µM
T1 sequence (whole entry): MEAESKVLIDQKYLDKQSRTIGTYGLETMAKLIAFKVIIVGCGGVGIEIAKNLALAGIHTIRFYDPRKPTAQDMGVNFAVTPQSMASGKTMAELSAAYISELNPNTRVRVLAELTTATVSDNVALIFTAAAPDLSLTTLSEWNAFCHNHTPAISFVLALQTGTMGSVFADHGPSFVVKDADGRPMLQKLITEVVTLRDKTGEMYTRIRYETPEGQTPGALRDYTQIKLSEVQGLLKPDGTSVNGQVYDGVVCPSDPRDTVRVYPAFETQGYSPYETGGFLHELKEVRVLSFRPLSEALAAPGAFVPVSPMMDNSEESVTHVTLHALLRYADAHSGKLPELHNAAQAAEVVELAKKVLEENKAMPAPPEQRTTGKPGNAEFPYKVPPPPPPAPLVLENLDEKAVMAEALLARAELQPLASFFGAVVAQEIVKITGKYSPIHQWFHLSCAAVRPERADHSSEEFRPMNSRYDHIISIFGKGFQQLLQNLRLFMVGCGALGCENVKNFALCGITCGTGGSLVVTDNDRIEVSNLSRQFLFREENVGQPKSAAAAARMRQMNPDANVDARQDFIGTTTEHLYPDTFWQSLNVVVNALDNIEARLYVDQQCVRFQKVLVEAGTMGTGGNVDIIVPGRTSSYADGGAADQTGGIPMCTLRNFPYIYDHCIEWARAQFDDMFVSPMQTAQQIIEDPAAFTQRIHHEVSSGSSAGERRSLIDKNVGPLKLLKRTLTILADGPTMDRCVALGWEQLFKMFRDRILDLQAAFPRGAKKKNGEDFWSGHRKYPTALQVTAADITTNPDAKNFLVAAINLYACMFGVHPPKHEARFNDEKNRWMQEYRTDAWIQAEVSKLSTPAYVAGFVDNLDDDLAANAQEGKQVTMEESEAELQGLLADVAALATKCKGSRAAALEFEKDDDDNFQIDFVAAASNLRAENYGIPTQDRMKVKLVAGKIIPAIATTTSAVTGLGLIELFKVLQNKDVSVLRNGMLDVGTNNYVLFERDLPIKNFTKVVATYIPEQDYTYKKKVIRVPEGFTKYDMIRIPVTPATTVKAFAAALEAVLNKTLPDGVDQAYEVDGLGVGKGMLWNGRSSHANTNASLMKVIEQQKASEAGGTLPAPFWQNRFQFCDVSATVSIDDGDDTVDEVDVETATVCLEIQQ

[3] = target: AMP-activated protein kinase, AMPK (Homo sapiens) (UniProt P54646+O43741+P54619+Q9UGJ0+Q9Y478+Q13131+Q9UGI9); test: AMP-dependent Kinase enzyme assay. An in vitro enzyme assay that detects ADP turnover that is directly proportional to AMPK activity. This uses naive AMPK that is activated during the assay with MK-8722; assay type: functional; conditions: 30 µM
[4] = target: Sialic acid-binding Ig-like lectin 9 (Homo sapiens) (UniProt Q9Y336); test: Hs-Siglec9 ALPHAscreen SOP 20170721; conditions: 10 µM
Sialic acid-binding Ig-like lectin 9 (Homo sapiens), sequence (Q9Y336 whole entry): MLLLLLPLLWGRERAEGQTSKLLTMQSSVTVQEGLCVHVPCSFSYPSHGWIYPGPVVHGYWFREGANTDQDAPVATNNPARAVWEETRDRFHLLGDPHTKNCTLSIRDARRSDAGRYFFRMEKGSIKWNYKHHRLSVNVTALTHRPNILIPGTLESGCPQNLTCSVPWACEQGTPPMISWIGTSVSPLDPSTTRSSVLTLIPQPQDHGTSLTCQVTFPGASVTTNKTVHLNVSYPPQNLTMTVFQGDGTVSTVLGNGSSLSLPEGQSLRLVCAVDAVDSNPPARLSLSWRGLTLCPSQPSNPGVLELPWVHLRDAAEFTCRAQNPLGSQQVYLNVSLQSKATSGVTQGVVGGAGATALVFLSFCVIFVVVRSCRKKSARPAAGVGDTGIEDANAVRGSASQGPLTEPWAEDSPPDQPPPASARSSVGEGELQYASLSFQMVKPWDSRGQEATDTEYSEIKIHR

Trypanosoma cruzi = test: Trypanosoma cruzi phosphomannomutase and mannose-1-phosphate guanylyltransferase assay; assay type: functional; conditions: 10 µM
[5] = target: T2, Arginase-2, mitochondrial (Homo sapiens) (UniProt P78540); test: in vitro enzyme assay to detect the production of urea directly proportional to the activity of Arginase II; assay type: functional; conditions: 33.3 µM; note: in the data most compounds retested in dose-response had high values
T2 sequence (whole entry): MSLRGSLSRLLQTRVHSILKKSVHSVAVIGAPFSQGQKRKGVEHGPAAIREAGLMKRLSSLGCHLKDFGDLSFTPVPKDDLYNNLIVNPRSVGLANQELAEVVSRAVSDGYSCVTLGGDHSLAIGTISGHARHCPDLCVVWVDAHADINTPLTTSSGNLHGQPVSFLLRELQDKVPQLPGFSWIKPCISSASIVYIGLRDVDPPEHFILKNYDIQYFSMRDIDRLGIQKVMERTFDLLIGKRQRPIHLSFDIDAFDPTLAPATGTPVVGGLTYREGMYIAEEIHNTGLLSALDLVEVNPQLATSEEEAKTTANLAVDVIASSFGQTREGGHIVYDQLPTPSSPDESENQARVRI

[6] = target: T3, Proteasome subunit beta (Trypanosoma cruzi) (UniProt O96673); test: Trypanosoma cruzi proteasome chymotrypsin-like activity (TcProtChymo) assay.; note: in the data most compounds retested in dose-response had high values; assay type: functional; conditions: 9.37 µM
T3 sequence (whole entry): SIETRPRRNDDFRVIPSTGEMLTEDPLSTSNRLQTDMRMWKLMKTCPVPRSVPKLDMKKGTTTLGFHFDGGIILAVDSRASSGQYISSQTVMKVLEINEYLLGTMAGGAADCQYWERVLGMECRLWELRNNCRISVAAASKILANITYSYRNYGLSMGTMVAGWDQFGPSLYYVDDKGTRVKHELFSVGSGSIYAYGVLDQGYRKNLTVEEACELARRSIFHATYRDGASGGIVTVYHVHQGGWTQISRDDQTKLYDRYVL

Homo sapiens = species on record: Homo sapiens; test: To identify inhibition of the IFN signalling (Jak-Stat) pathway via expression of an eGFP reporter gene under the control of an IFN-stimulated response element (ISRE) containing MxA promoter.; assay type: functional; conditions: 30 µM
[7] = target: T4, Tyrosyl-tRNA synthetase, putative (Trypanosoma cruzi (strain CL Brener)) (UniProt Q4DSP6); test: Trypanosoma cruzi tyrosyl tRNA synthetase (TcYRS) _High Tyrosine SOP; assay type: functional; conditions: 30 µM; note: in the data most compounds retested in dose-response had high values
T4 sequence (whole entry): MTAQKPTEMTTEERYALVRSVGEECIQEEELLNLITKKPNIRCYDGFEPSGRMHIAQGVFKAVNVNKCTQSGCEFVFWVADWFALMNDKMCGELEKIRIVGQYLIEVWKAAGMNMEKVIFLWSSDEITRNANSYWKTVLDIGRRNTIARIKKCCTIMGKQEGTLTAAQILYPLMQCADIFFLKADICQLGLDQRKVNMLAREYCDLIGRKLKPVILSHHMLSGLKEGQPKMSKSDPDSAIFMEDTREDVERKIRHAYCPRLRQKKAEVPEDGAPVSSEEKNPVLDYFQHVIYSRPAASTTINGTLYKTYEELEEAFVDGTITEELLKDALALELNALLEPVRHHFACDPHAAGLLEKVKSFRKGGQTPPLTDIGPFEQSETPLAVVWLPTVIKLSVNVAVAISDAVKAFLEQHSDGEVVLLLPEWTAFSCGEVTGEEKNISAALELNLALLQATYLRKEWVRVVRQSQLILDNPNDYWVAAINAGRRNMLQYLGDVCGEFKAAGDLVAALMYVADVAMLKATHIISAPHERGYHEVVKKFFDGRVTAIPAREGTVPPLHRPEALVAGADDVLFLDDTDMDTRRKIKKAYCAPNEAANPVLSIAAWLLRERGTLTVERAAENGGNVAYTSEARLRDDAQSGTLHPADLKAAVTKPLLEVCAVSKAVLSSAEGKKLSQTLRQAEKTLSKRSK

[8] = target: T4, Tyrosyl-tRNA synthetase, putative (Trypanosoma cruzi (strain CL Brener)); test: Trypanosoma cruzi tyrosyl tRNA synthetase (TcYRS) SOP; assay type: functional; conditions: 30 µM
[9] = target: Chromo domain-containing protein 1 (Saccharomyces cerevisiae (strain ATCC 204508 / S288c) (Baker's yeast)) (UniProt P32657); test: ScCHD-1 Enzyme Inhibition Assay; assay type: functional; conditions: 30 µM; note: in the data most compounds retested in dose-response had high values
Chromo domain-containing protein 1 (Saccharomyces cerevisiae (strain ATCC 204508 / S288c) (Baker's yeast)), sequence (P32657 whole entry, the tested form may be a part): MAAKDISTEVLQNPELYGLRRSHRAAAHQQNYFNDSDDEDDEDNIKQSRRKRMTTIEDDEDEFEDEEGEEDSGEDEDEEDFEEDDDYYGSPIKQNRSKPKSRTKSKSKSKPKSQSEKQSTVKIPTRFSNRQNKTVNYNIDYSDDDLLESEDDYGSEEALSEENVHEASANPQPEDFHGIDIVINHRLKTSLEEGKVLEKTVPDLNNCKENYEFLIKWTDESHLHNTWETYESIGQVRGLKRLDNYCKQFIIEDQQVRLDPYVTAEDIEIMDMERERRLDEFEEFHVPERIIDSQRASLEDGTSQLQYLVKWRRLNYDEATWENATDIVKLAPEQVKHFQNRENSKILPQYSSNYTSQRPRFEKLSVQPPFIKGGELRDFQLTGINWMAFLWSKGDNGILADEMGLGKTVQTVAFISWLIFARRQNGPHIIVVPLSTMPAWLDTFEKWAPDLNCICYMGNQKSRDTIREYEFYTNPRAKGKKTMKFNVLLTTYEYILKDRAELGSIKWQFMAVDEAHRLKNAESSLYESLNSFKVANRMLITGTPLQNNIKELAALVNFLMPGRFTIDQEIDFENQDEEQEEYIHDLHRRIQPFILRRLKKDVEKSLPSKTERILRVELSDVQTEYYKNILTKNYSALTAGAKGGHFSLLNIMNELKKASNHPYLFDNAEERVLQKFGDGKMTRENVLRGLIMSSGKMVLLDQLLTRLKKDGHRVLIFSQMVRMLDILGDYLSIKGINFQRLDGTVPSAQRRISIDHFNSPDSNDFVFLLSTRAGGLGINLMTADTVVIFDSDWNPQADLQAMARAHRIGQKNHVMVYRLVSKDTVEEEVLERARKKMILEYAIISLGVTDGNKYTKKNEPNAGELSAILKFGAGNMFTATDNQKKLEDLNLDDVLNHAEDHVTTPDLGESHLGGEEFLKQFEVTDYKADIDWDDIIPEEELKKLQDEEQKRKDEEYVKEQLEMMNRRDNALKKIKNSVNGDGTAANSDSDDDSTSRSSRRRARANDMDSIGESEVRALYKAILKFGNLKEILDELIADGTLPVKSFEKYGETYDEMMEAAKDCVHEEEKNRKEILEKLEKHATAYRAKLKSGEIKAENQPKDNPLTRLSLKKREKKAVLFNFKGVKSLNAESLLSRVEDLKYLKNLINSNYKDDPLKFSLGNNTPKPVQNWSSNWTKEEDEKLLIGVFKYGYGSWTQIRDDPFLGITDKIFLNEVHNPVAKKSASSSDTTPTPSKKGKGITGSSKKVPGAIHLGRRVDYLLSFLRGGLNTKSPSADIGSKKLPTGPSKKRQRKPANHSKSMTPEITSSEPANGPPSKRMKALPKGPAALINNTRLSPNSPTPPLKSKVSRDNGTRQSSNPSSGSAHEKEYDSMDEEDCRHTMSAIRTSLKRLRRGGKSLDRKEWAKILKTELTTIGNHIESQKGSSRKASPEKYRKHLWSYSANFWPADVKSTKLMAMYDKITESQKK

| SMILES | Percent Effect [1] | Percent Effect [2] | Percent Effect [3] | Percent Effect [4] | Percent Effect (Trypanosoma cruzi) | Percent Effect [5] | Percent Effect [6] | Percent Effect (Homo sapiens) | Percent Effect [7] | Percent Effect [8] | Percent Effect [9] |
| --- | --- | --- | --- | --- | --- | --- | --- | --- | --- | --- | --- |
| O=C(NCC1CC1)C1CN(C(=O)c2ccncc2)CC12CCOCC2 (configuration not stated) | 1.79% | 15.6% | -0.39% | -4.66% | 0.296% | 4.52% | 17.6% | 28.1% | 2.12% | 19.2% | -10.9% |
| Cc1ccccc1CN1CCCN(C2CCOC2=O)CC1 (configuration not stated) | -1.89% | -18.9% | -9.35% | 10.9% | -3.3% | 1.2% | 10.4% | 0.38% | 2.46% | 3.7% | 1.51% |
| O=C(COc1coc(CN2CCCCC2)cc1=O)Nc1ccccc1Cl | -4.47% | 4% | 6.82% | 3.14% | -2.16% | -8.28% | 12.2% | -3.22% | 10.6% | 12.8% | 0.706% |
| CC(NC(=O)NCc1ccc(Cl)s1)c1ccccn1 (configuration not stated) | -1.22% | 11.4% | 6.06% | 1.35% | -3.38% | 2.37% | 5.49% | 12.4% | 3.12% | 15.2% | -12.8% |
| CC(C)c1ncc2c(n1)CN(Cc1nc(-c3ccoc3)no1)CC2 | -2.65% | 10.8% | -16.9% | 5.18% | 0.0929% | -0.185% | 6.46% | 12.5% | 9.9% | 3.66% | 11.7% |
| CSc1ccc(C(CN)N2CCc3sccc3C2)cc1 (configuration not stated) | 0.534% | -15.8% | -4.11% | -9.22% | 3.6% | -5.92% | 6.42% | 39.7% | 17% | 28.6% | 1.73% |
| CC(=O)NCc1ccc(C(=O)N2CCCCC2Cn2cccn2)o1 (configuration not stated) | -1.39% | 27% | -1.91% | -5% | 4.18% | -5.36% | 14.4% | 17.1% | 1.98% | 18.3% | -6.26% |
| O=C(NCCNc1ncccn1)N(Cc1ccc(F)cc1F)C1CC1 | -3.52% | 10.1% | -4.4% | 16.9% | -2.36% | 1.52% | -3.03% | 8.99% | 2.46% | 8.86% | -3.1% |
| O=C1CCCCN1c1cccc(CNC2CCCC2)c1 | -1.28% | 0% | 5.47% | 3.26% | 2.06% | 2.74% | 8.49% | -9.59% | 2.86% | 7.06% | -7.72% |
| Cc1nccn1C1CCCN(C(=O)c2ccc3c(c2)NC(=O)CO3)C1 (configuration not stated) | -3.38% | 2.7% | -9.28% | -2.15% | 4.43% | -1.2% | 14.1% | -3.11% | 6.4% | 16.1% | -9.9% |
| O=C(CCc1cnn(-c2ccccc2)c1)N1CCCC(n2cccn2)C1 (configuration not stated) | -2.31% | 10.5% | 2.58% | 12.9% | 3.38% | 4.98% | 0.668% | 14.7% | 8.33% | 17.1% | -11.6% |
| CCc1nc(CN2CCN(C(=O)COCc3ccccc3)CC2)no1 | -6.48% | 8.11% | -6.87% | 35% | 4.4% | 25.1% | 10.7% | -6.99% | 2.15% | 8.64% | -11.6% |
| CN1C[C@H]2CCN(C(=O)NC3CCCC3)CC[C@H]2S1(=O)=O | 1.67% | -4% | 10.5% | -0.732% | -5.7% | 29.4% | 4.62% | -1.7% | 1.06% | -2.56% | -5.65% |
| Cc1ccc(-c2nnc(SCC(=O)O)n2-c2ccc(C)cc2)cc1 | -2.58% | 13.3% | 1.28% | 2.44% | 3.74% | 1.17% | 13.8% | 28.5% | 6.38% | -98.7% | -3.8% |
| CNS(=O)(=O)CCCN1CCCC1c1noc(C2CC2)n1 (configuration not stated) | 0.851% | -2.53% | 9.34% | -2.31% | -2.74% | 4.56% | 9.91% | 10.4% | 0.493% | 1.27% | -7.17% |
| CCOc1cc(C(=O)N2CCCC(n3cncn3)C2)ccc1C (configuration not stated) | 2.65% | -8.11% | 0.403% | -1.22% | -1.21% | 1.66% | -7.18% | 4.36% | 0.99% | 1.22% | 11.6% |
| CC(CN1CCOCC1)NCC1CCN(c2cnn(C)c(=O)c2)CC1 (configuration not stated) | -4.77% | -1.39% | -4.64% | 1.85% | -1.85% | -0.883% | 4.21% | -10.4% | 0% | -10.3% | 1.95% |
| CCN(C)S(=O)(=O)N(CC)Cc1ccc2c(c1)OCO2 | -5.09% | 15.6% | 0.454% | 4.35% | -4.49% | 1.42% | 8.11% | 11.3% | 4.85% | 19.5% | -8.91% |
| CN(Cc1ccco1)Cc1cncc2c1CCN(c1ncccn1)C2 | -0.988% | 8% | -6.54% | -2.14% | 3.86% | -48.6% | 14.9% | -4.67% | -1.04% | 2.5% | -2.02% |
| Cc1nsc(N2CCCN(c3nc(C4CC4)ns3)CC2)n1 | -2.5% | 11% | 9.09% | 5.05% | 4.9% | 19.1% | 10.1% | 5.1% | 1.07% | 5% | -4.56% |
| CN1C(=O)C[C@@H]2[C@@H]1CCN2C(=O)c1ccc[nH]1 | -5.79% | -2.74% | 1.46% | 3.04% | -1.59% | -3.99% | 10.7% | 17.1% | 1.04% | 6.17% | 0.233% |
| CN(C)Cc1cc(=O)n2c(n1)CN(C(=O)Cc1ccsc1)CCC2 | 0.204% | 2.6% | 0.0483% | -0.795% | 0.492% | 1.38% | 6.49% | -22.4% | 1.07% | 1.24% | -2.76% |
